Bioassay records: PubChem BioAssay, National Center for Advancing Translational Sciences (NCATS)
This is a sample that favours compounds with a hit; in the whole collection about 2.4% have one here.
D2 antagonist = antagonizes the human D2 dopamine receptor; P14416; HEK293 TREx D2 cells, calcium flux, dopamine EC80; inhibition, % at 10 µM; hit rate 2% among 340,000; in the data active = inhibition above about 30%; inactive = below that, where a call was filed; note: 0% is about no effect
Target sequence (P14416 whole entry, looked up): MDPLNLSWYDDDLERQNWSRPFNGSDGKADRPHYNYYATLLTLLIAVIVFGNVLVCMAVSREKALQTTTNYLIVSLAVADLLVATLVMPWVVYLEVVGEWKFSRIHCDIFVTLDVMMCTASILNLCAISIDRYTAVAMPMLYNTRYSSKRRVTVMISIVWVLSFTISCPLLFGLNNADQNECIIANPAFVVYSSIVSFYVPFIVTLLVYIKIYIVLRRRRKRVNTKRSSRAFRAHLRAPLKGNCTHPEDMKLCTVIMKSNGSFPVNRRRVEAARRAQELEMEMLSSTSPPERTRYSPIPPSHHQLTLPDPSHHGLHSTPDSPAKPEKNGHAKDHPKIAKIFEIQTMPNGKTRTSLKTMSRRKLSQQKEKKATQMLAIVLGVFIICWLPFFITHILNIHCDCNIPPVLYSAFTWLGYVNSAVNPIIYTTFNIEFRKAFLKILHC
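Tetracycline-induced HEK293 T-REx cells expressing D2 force-coupled to calcium signalling were dye-loaded, exposed to compound for 180 s, then challenged with an EC80 of dopamine; calcium flux was followed kinetically for a further 180 s.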
D2 PAM-1 = positive allosteric modulators of human D2 dopamine receptor; hit rate 0.34% among 340,000; AID 485347; potentiation, % at 10 µM; HEK293 T-REx D2, calcium flux, EC20 dopamine potentiation; P14416;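 active = potentiation over 3 SD above the plate norm, cut at about 30% in these data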; note: 0% is about no effect
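Potentiation of an EC20 dopamine calcium response measured kinetically over 180 s, after a preceding 180 s compound-only read flagging agonists. Cells: inducible Hek293 Trex D2 line, 4000/well, cultured overnight at 30 C before dye loading.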
D2 ag-1 = agonists of human D2 dopamine receptor. hit rate 0.53% among 340,000. AID 485358. activation, % at 2 µM. HEK293 T-REx D2 cells, calcium flux agonist mode. P14416;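 active = activation over 3 SD above normal in the single-dose calcium agonist read, cut at about 30% in these data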; note: 0% is about no effect
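Agonism is scored from calcium flux in a force-coupled, inducible HEK293 cell line expressing D2, read kinetically for 180 s after compound addition against dopamine controls.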
D2 ag-2 = activates the human D2 dopamine receptor; P14416; hit rate 0.084% among 360,000; DiscoveRx PathHunter D2 beta-arrestin, luminescence, 90 min; 100% = 57 uM dopamine signal; activation, % (concentration not given with the values); in the data active = activation above about 40%; inconclusive = between about 15% and that limit
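Agonist mode: compounds alone added to overnight-plated D2 PathHunter cells for 90 min at 37 C, with 57 uM final dopamine (EC100) defining full response. Beta-arrestin recruitment detected by chemiluminescent reagent, read after 1 h at ambient temperature.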
D2 PAM-2 = human D2 receptor positive allosteric modulation; hit rate 0.23% among 360,000; P14416; DiscoveRx D2 beta-arrestin cells, luminescence, 90 min; 100% = 57 uM dopamine signal; potentiation, % (concentration not given with the values); in the data active = potentiation above about 50%; inconclusive = mostly about 30% to 49%
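PathHunter beta-arrestin assay in DiscoveRx D2 cells. Compounds were added with an EC20 of dopamine (50 nM final) for 90 min at 37 deg C. Luminescence was read 1 h after detection reagent, with 57 uM dopamine as the EC100 control.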
The depositor's hits bear a star; ? = inconclusive; / = not tested or not shown.

SMILES	D2 antagonist	D2 PAM-1	D2 ag-1	D2 ag-2	D2 PAM-2
CC(C)OC(=O)c1c(NC(=O)CCn2nnc3ccccc32)sc2c1CCCC2	37*	/	4	0	3
CSc1ccc(CCNC(=O)Cn2ncn3c(cc4ccccc43)c2=O)cc1	/	-6	/	/	/
COCCCNC(=O)c1cc2cc3cc(OC)ccc3nc2o1	-9	5	-1	1	-3
Cc1cc(C)cc(NS(=O)(=O)c2cc(Br)cnc2N)c1	32*	2	0	1	3
Cc1ccc(CN2CCN(Cc3ccc(-n4cccn4)cc3)CC2CCO)cc1 (stereo unspecified)	-15	-18	-1	1	-14
COc1cccc(Nc2nc3ccc(C(=O)c4ccccc4)cc3n3c(C)nnc23)c1	/	19	0	/	/
CC1CCCN(S(=O)(=O)c2cc3c4c(c2)C(C)C(=O)N4CCC3)C1 (stereo unspecified)	5	0	0	0	2
COc1cccc(N(C(C)=O)c2nc(C)cc(C)c2C#N)c1	36*	/	1	-1	-2
CCC(=O)OCOc1ccc(/C=C2/CCC(CN(C)C)C2=O)cc1 (stereo unspecified)	/	/	/	-2	-36
Cc1ccccc1NC(=O)Nc1nnc(CC(=O)NCc2ccccc2)s1	31*	-1	0	-3	-13
CCN1CCN(C(=O)Nc2cccc(C(F)(F)F)c2)CC1	-4	-6	0	1	-7
Cc1ccc(C2C=C(c3ccccc3)Nc3nc(NS(=O)(=O)c4ccc(C)cc4)nn32)cc1 (stereo unspecified)	/	-4	2	/	/
C[C@H](O)CNC(=O)c1[nH]cnc1C(=O)Nc1ccc(CNC(=O)OC(C)(C)C)cc1	/	/	/	10	/
CC(C)CCN1C(=O)c2ccccc2CC1(C)C(=O)NC1CCCCC1 (stereo unspecified)	/	/	0	/	/
CCc1ccc(OCc2n[nH]c(=S)n2C(C)CCCC(C)C)cc1 (stereo unspecified)	48*	3	2	13	0
CCOC(=O)c1c(CN2CCCCC2)oc2ccc(O)cc12	-1	-7	3	-4	-20
CCC1C(=O)N=C(SCC(=O)Nc2cccc3ccccc23)NC1=O (stereo unspecified)	6	-9	0	-1	4
O=c1nc2ccccc2c2n1CC(CN1CCN(C(c3ccccc3)c3ccccc3)CC1)N2 (stereo unspecified)	47*	-27	-1	-1	-16
CC(C)=C1C2CCC1C1C(=O)N(NC(=O)COc3ccc(C(C)(C)C)cc3)C(=O)C21 (stereo unspecified)	32*	3	0	-2	-9
CCc1ccc(-n2c(=O)c3cccnc3n2CC(=O)Nc2cc(F)ccc2F)cc1	/	-3	/	/	/
Cc1ccc(Cn2c(C)c3cnn(CC(=O)N4CCN(c5cc(C)ccc5C)CC4)c(=O)c3c2C)cc1	/	0	2	/	/
CCOc1ccccc1N1CCN(Cc2cnc(-c3ccccc3)[nH]2)CC1	78*	-24	0	2	-6
Cc1ccc(N(Cc2ccccc2)C(=O)c2ccc(F)c(S(=O)(=O)N3CCOCC3)c2)cc1	59*	-4	0	-7	-12
O=C(/C=C/c1cccc(Br)c1)NC1CCN(Cc2ccccc2)CC1	72*	-25	1	-2	-24
CN(Cc1ccc(F)cc1)S(=O)(=O)c1nnc(NC(=O)c2ccccc2Cl)s1	/	-4	/	/	/
SMILES	D2 antagonist	D2 PAM-1	D2 ag-1	D2 ag-2	D2 PAM-2
Cc1csc(=O)n1CC(=O)OCC(=O)Nc1ccc(F)c(F)c1	9	9	-1	0	?
CCc1nc2c(OCc3cccc(Cl)c3)cccn2c1N(C)C(=O)CC(C)C	/	/	/	-4	-3
O=C(CSc1nc2ccc(Cl)cc2[nH]1)NCCc1ccc(Cl)cc1	2	8	0	0	-3
COc1ccccc1C(=O)Nc1ccnn1C1CCN(C2CCCCC2)CC1	/	/	/	-2	-22
CC(=O)c1cc2cc(O)ccc2o1	-10	-3	1	-2	-9
CCN(CC)S(=O)(=O)c1cccc(-c2nnc(SCC(=O)c3cc(C)n(C4CC4)c3C)o2)c1	-5	3	1	0	11
Cc1ccc(C(=O)NCC(=O)N(C)Cc2ccccc2C)s1	/	/	/	1	-9
O=C(CCC(=O)N1CCc2ccccc21)Nc1ccccc1	36*	-9	0	-2	-10
O=C(CN1CCN(c2ccccn2)CC1)Nc1ccc(F)cc1	6	6	0	11	-7
C=CC[C@H](CC(=O)NCCO)C(=O)N[C@@H](COC(=O)[C@@H](CC=C)CC(=O)OC(C)(C)C)Cc1c[nH]c2ccccc12	/	/	/	-9	6
COc1ccc(C(=O)NNC(=O)C(=O)NC2CCCCC2)cc1	-11	-9	0	-3	-4
COc1cc(=O)[nH]c(SC(C)C(=O)Nc2ccc3ccccc3c2)n1 (stereo unspecified)	/	37*	/	-1	0
COCCn1nnnc1SCC(=O)N1CCCCC1	34*	-7	0	-3	-6
CC(C)C(=O)Nc1nnc(S(=O)(=O)N2CCCCCC2)s1	-1	0	1	-5	-6
COc1ccc(-c2c(C)[nH]n3c(=O)c(Cc4ccccc4)c(C)nc23)cc1	31*	-24	1	-3	-40
Cc1cccc(NC(=S)NCC(c2ccccc2)N(C)C)c1 (stereo unspecified)	38*	/	0	-1	-12
COc1ccc(NC(=O)CN2CCCN(S(=O)(=O)c3ccc(Br)cc3)CC2)c(OC)c1	/	-4	1	/	/
CCN(CC)CCOC(=O)c1ccc(NC(=O)CCCN2C(=O)/C(=C/c3cccs3)SC2=S)cc1	49*	-26	-1	-2	-43
COc1ccccc1C(C)NCC(=O)NCc1ccc(C)cc1 (stereo unspecified)	37*	-28	0	1	-16
O=C(CCN1CCN(c2ccc(Cl)cc2)CC1)Nc1ccccc1F	36*	-22	27	-2	-24
CCOc1ccc(CNC(=O)c2ccc3c(c2)N(CC)CCS3)cc1	61*	-17	1	1	-10
CC(C)CN1CC(Br)C(=O)NC1=O (stereo unspecified)	/	/	/	-4	-5
O=C(COc1ccc2c(-c3ccccc3)cc(=O)oc2c1)NC1CCS(=O)(=O)C1 (stereo unspecified)	-21	-3	1	1	-5
CCOc1ncccc1C(=O)OCC(=O)NC1CCCCCC1	31*	-5	-1	0	-22
c1ccc(N2CCN(c3c4c(nc5ncnn35)CCC4)CC2)cc1	-26	1	-1	1	4
Cc1ccc(CNC(=O)c2nn(C)c(C)c2[N+](=O)[O-])cc1	17	-8	0	-5	-13
CN(/N=C/c1cc([N+](=O)[O-])ccc1O)c1ccccc1	7	3	3	-8	-18
